# Laboratory results taken from PubChem BioAssay (NCATS).
# Where “and” joins values, the source holds several entries; their conditions need not be identical. Equal values may be shown once. Values without a mark were called inactive. Results filed as inconclusive are left out. Calls of active or inactive are those of the source. Unless noted, calls follow the shape of the dose curve; as a rule, active = well fitted curve in the direction sought with a large enough effect; inconclusive = small, poorly fitted or top-dose-only effect, or another doubt; inactive = no such curve, though single readings can be large; an effect the other way counts as inactive or inconclusive.
# How the values were obtained:
# [1] = Cell Viability - BJ (AID 421; calls by dose curve;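 also: potency is read from the fitted curve at half-maximal effect; cells exposed to compound for 40 hours at 37 °C before readout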); details: BJ fibroblast viability, qHTS
# How it was run: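 Quantitative HTS: ATP depletion in BJ cells after 40 hr compound exposure in complete culture medium, detected with CellTiter-Glo; AC50 from standard Hill fits.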
# [2] = Cell Viability - Jurkat (AID 426;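 active = dose-dependent loss of cell ATP signal giving a full or clear fitted curve, ranked by lower potency value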;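 also: potency is read from the fitted curve at half-maximal effect; cells exposed to compound for 40 hours at 37 °C before ATP read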); details: qHTS
# How it was run: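 Cells of the human T-cell leukemia line Jurkat (E6-1) are seeded at 5000 per well, treated with compound across a concentration range for 40 hours at 37 °C, then lysed with CellTiter-Glo; luminescence reports ATP.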
# [3] = Cell Viability - Hek293 (AID 427;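 active = compounds whose dose-response curve shows a full or clear partial loss of cell viability, called from curve shape rather than a numeric limit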;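 also: potency is read from the fitted curve at half-maximal effect; cells exposed to compound for 40 hours at 37 °C before reading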); details: qHTS
# How it was run: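 AC50 values derive from Hill-modelled concentration-response of ATP-based luminescence, normalized between DMSO-only and 100 uM tamoxifen controls. Cells were exposed in complete culture medium for 40 hr at 37 °C before detection.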
# [4] = Cell Viability - HepG2 (AID 433; calls by dose curve;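 also: potency is read from the fitted curve at half-maximal effect; potency for ATP loss meaning cytotoxicity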); details: qHTS
# How it was run: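 Read-out is luciferase-based quantitation of cellular ATP as a measure of viable HepG2 cells after 40 h treatment at 37 °C. Signal decrease is scaled between DMSO-only and 100 uM tamoxifen controls, with AC50 fitted by the Hill equation.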
# [5] = Cell Viability - MRC5 (AID 434; calls by dose curve;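 also: potency is read from the fitted curve at half-maximal effect; potency reflects cytotoxicity seen as loss of intracellular ATP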); details: MRC5 lung fibroblast viability, qHTS
# How it was run: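 AC50 values come from Hill-equation fits of intracellular ATP loss, measured by CellTiter-Glo luminescence. Normal lung fibroblasts (MRC5) had 40 hr compound treatment at 37 C, normalized between DMSO and 100 uM tamoxifen.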
# [6] = Cell Viability - SK-N-SH (AID 435; calls by dose curve;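 also: potency is read from the fitted curve at half-maximal effect; compound exposure lasted 40 h at 37 °C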); details: SK-N-SH neuroblastoma cell viability qHTS
# How it was run: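 Luminescent ATP signal served as the viability read-out after 40 hours of compound treatment of human neuroblastoma SK-N-SH cells. Concentration-response data, scaled between DMSO and 100 uM tamoxifen, gave AC50 values by standard Hill modeling.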
# [7] = biological target: Mitogen-activated protein kinase 10 (Mus musculus) (UniProt Q61831); test: JNK3 AlphaScreen Assay (AID 530; active = well fitted curve in either direction with a large enough effect, not every such curve was filed as active;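 also: kinase came from lysate of stimulated human HepG2 cells; signal reports phosphorylation of biotinylated GST-cJun 1-79 at Ser73 with 10 µM ATP; % is scaled to controls: 0 for no effect and ±100 for the full control effect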); details: JNK3 lysate, c-Jun phosphorylation; series mostly up to 57.1 µM
# How it was run: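 qHTS titrations with 15 min compound pre-incubation before adding ATP (10 uM final). Read-out: AlphaScreen of Ser73-phosphorylated biotin-GST-cJun using HepG2 lysate JNK3 activated by IL-1β and TNFα.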
# [8] = Cell Viability - N2a (AID 540); details: N2a mouse neuroblastoma cell viability; at 92.2 µM (top of the series);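 also: cells exposed to compound for 40 h at 37 °C; plate controls were DMSO alone for no effect and tamoxifen control for full effect; nearly all actives have a fitted effect of over 45% in size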
# How it was run: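 Cytotoxicity was scored as loss of cellular ATP in N2a cells, a mouse neuroblastoma line. Compounds are applied in a qHTS concentration series for 40 hr at 37 °C.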
# [9] = Cell Viability - NIH 3T3 (AID 541); details: NIH 3T3 cell viability, qHTS; series mostly up to 92.2 µM;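 also: plate controls were DMSO alone for no effect and tamoxifen positive control for full effect; nearly all actives have a fitted effect of over 25% in size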
# How it was run: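 Cells seeded at 1000/well, rested 5 hr at 37 °C, then dosed and incubated 40 hr at 37 °C. CellTiter-Glo added, 20 min room temperature, luminescence read. AC50 by Hill fit.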
# [10] = Cell Viability - HUV-EC-C (AID 542); details: HUV-EC-C endothelial cell viability, qHTS; series mostly up to 92.2 µM; also: % is scaled to controls: 0 for no effect and ±100 for the full control effect; nearly all actives have a fitted effect of over 35% in size
# How it was run: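 Cells were seeded at 1000 per well and incubated 5 hr at 37 °C before compound addition. After 40 hr at 37 °C, CellTiter-Glo reagent was added for 20 min and luminescence read. AC50 values came from Hill-equation modelling.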
# [11] = Cell Viability - H-4-II-E (AID 543); details: H-4-II-E rat hepatoma viability; series mostly up to 92.2 µM; also: % is scaled to controls: 0 for no effect and ±100 for the full control effect; nearly all actives have a fitted effect of over 35% in size
# How it was run: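 Cells seeded at 1500 per well and rested 5 hr; compounds added; 40 hr incubation at 37 °C; CellTiter-Glo added, 20 min at room temperature; luminescence read. Hill-equation fits gave AC50.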
# [12] = Cell Viability - SH-SY5Y (AID 544); details: SH-SY5Y neuroblastoma cell viability; at 92.2 µM (top of the series);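 also: 0% = DMSO alone and -100% = 100 µM tamoxifen; nearly all actives have a fitted effect of over 55% in size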
# How it was run: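 Cells were plated at 1500 per well and allowed 5 hr at 37 °C. Compounds were added across a concentration range and incubated 40 hr at 37 °C. CellTiter-Glo was added for 20 min at room temperature before luminescence reading.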
# [13] = Cell Viability - Renal Proximal Tubule (AID 545); details: renal proximal tubule cells viability, primary cells of rat origin; series mostly up to 91.7 µM;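 also: 0% = DMSO only and -100% = 100 µM tamoxifen; nearly all actives have a fitted effect of over 40% in size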
# How it was run: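 Luminescent ATP signal (CellTiter-Glo) served as the viability read-out after 40 hr compound exposure of freshly isolated rat proximal tubule cells at 37 °C. Concentration-dependent ATP loss was fitted with the Hill equation to give AC50.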
# [14] = Cell Viability - Mesenchymal (AID 546); details: mesenchymal cells viability, qHTS; at 91.7 µM (top of the series);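 also: cells exposed to compound for 40 hours before reading; 0% = DMSO only and -100% = 100 µM tamoxifen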
# How it was run: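 CellTiter-Glo luminescence (intracellular ATP, 20 min room temperature) after 40 hr compound exposure at 37 °C of 1000 glomerulus-derived human kidney mesenchymal cells/well; AC50 values obtained by fitting qHTS concentration-response data to the Hill equation.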
# [15] = biological target: Glucocorticoid receptor (Homo sapiens) (UniProt P04150); test: GR-EFC Redistribution (AID 451; calls by dose curve; also: potency is read from the fitted curve at half-maximal effect); details: CHO-K1 GR-EFC translocation, beta-gal luminescence, 2 h
# How it was run: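 Translocation of GR-ED fusion to nuclear EA restores b-gal, read by luminescence after 1 h room-temperature detection. Engineered CHO-K1 biosensor cells, 1,000/well, exposed 2 h at 37 C to titrations up to 46 uM final.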
# [16] = biological target: Cytochrome P450 1A2 (Homo sapiens) (UniProt P05177); test: p450-cyp1a2 (AID 410; calls by dose curve;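 also: -100% = full effect of reference inhibitor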); details: recombinant CYP1A2, luciferin-ME demethylation, luminescence; series mostly up to 57 µM
# How it was run: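 O-Demethylation of luciferin 6' methyl ether by human CYP1A2 is monitored as luciferase luminescence. Substrate sits at Km (100uM); enzyme is 20nM. Values are scaled to 57 uM furafylline as maximal inhibition.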
# [17] = Stat Signaling Pathway (AID 446; active = well fitted curve in either direction with a large enough effect, not every such curve was filed as active;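 also: ME-180 cervical cancer cells given 40 pM IL-6 alongside compound; SIE-controlled beta-lactamase reporter measured as 460/530 nm FRET emission ratio; % is scaled to controls: 0 for no effect and ±100 for the full control effect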); details: ME-180 (cervical carcinoma) SIE beta-lactamase reporter, IL-6 stimulated, 5 h; series mostly up to 17.2 µM
# How it was run: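 Overnight-plated ME-180 cells bearing a STAT Inducible Element beta-lactamase reporter; 5 h co-exposure to compound and 40 pM IL-6; values normalized to 300 pM IL-6 and 125 nM JAK inhibitor controls.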
# [18] = NFAT Signaling Pathway (AID 444; active = well fitted curve in either direction with a large enough effect, not every such curve was filed as active;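 also: carbachol stimulus at about its EC50 of 1 µM final; % is scaled to controls: 0 for no effect and ±100 for the full control effect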); details: Jurkat NFAT-bla M1, carbachol, beta-lactamase ratio, 5 h; at 17.2 µM (top of the series)
# How it was run: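 Read-out: CCF4 FRET ratio (460 nm/530 nm) after 1 h RT dye loading, used for %activity and AC50 from titration series. Cells: Jurkat NFAT-β-lactamase/M1 line, treated with compound plus 1 uM carbachol for 5 h, 37 °C.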
# Sequence of Glucocorticoid receptor (Homo sapiens) (P04150 whole entry, looked up, the tested form may be a part): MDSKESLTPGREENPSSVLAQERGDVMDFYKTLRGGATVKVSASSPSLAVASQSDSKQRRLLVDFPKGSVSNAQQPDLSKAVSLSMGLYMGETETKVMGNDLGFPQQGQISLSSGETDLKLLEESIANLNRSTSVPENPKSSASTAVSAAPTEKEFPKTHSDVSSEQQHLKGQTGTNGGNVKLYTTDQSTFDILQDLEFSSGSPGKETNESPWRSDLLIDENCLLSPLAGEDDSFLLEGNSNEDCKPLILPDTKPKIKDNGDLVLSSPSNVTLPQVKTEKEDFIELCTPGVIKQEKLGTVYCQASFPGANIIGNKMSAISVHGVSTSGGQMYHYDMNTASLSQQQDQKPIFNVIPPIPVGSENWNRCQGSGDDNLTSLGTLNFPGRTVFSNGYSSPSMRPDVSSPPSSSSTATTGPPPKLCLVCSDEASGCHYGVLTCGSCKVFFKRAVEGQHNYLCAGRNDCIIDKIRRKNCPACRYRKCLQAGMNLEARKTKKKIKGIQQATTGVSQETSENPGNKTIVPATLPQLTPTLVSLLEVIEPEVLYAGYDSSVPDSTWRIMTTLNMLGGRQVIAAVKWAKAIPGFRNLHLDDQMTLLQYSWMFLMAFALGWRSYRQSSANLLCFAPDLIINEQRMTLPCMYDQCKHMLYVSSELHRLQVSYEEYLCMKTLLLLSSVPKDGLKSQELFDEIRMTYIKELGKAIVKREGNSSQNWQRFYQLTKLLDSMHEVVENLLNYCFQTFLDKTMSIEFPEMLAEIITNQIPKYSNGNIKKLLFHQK
# Sequence of Cytochrome P450 1A2 (Homo sapiens) (P05177 whole entry, looked up): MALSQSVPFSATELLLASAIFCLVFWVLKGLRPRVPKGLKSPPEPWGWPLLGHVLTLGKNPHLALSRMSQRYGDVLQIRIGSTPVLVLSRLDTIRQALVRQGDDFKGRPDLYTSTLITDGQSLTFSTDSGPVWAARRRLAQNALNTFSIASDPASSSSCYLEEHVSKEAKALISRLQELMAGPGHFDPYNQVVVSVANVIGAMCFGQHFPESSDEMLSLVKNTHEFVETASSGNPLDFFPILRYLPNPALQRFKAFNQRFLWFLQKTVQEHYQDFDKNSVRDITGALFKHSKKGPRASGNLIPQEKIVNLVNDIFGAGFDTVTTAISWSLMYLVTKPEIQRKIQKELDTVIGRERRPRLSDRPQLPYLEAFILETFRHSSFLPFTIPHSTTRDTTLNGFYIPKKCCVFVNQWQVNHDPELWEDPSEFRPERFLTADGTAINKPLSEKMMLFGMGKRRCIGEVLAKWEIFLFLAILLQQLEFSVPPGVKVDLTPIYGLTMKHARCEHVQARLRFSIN
smiles,measurement,setting,value
Cc1ccccc1,Potency,[1],> 92 µM
same,Potency,[2],> 92 µM
same,Potency,[3],> 92 µM
same,Potency,[4],> 92 µM
same,Potency,[5],> 92 µM
same,Potency,[6],> 92 µM
same,outcome,[7],inactive
same,"activity change, negative = cytotoxicity",[8],5.04% and 4.17%
same,outcome,[9],inactive
same,Potency,[10],inactive
same,Potency,[11],inactive
same,"viability change, negative = cytotoxic",[12],-8.19% and -6.58%
same,outcome,[13],inactive
same,"activity change, negative = cytotoxicity",[14],6.68% and 3.68%
COC(=O)C1=C(C)NC(C)=C(C(=O)OCCCN2CCC(c3ccccc3)(c3ccccc3)CC2)[C@H]1c1cccc([N+](=O)[O-])c1,Potency,[15],> 46 µM
same,outcome,[7],inactive
CC(C)=O,Potency,[1],> 92 µM
same,Potency,[2],> 92 µM
same,Potency,[3],> 92 µM
same,Potency,[4],> 92 µM
same,Potency,[5],> 92 µM
same,Potency,[6],> 92 µM
same,outcome,[7],inactive
same,"activity change, negative = cytotoxicity",[8],-2.26%
same,outcome,[9],inactive
same,Potency,[10],inactive
same,Potency,[11],inactive
same,"viability change, negative = cytotoxic",[12],-5.22%
same,outcome,[13],inactive
same,"activity change, negative = cytotoxicity",[14],-1.45%
O=C(O)CC/C=C\CC[C@H]1[C@@H](N2CCCCC2)[C@@H](O)C[C@@H]1OCc1ccc(-c2ccccc2)cc1,Potency,[16],inactive
same,Potency,[15],> 46 µM
same,outcome,[7],inactive
CCCCCCCC/C=C\CCCCCCCC(=O)O,Potency,[1],> 92 µM
same,Potency,[2],> 92 µM
same,Potency,[3],> 92 µM
same,Potency,[4],> 92 µM
same,Potency,[5],> 92 µM
same,Potency,[6],> 92 µM
same,outcome,[7],inactive
same,"activity change, negative = cytotoxicity",[8],-2.98%
same,outcome,[9],inactive
same,Potency,[10],inactive
same,Potency,[11],inactive
same,"viability change, negative = cytotoxic",[12],3.98%
same,outcome,[13],inactive
same,"activity change, negative = cytotoxicity",[14],16.2%
CC(Cc1ccc(O)c(O)c1)C(C)Cc1ccc(O)c(O)c1 (stereo not given),outcome,[17],inactive
CC(C)N=c1cc2n(-c3ccc(Cl)cc3)c3ccccc3nc-2cc1Nc1ccc(Cl)cc1,Potency,[16],inactive
same,"activity change, negative = inhibition",[18],-120% (active)
same,outcome,[17],inactive
same,Potency,[15],> 20.6 µM
Nc1ccn([C@H]2CS[C@@H](CO)O2)c(=O)n1,Potency,[1],> 92 µM
same,Potency,[2],> 92 µM
same,Potency,[3],> 92 µM
same,Potency,[4],> 92 µM
same,Potency,[5],> 92 µM
same,Potency,[6],> 92 µM
same,outcome,[7],inactive
same,"activity change, negative = cytotoxicity",[8],-5.31%
same,outcome,[9],inactive
same,Potency,[10],inactive
same,Potency,[11],inactive
same,"viability change, negative = cytotoxic",[12],1.14%
same,outcome,[13],inactive
same,"activity change, negative = cytotoxicity",[14],7.61%
O=S(=O)(O)O,Potency,[1],> 92 µM
same,Potency,[2],> 92 µM
same,Potency,[3],> 92 µM
same,Potency,[4],> 92 µM
same,Potency,[5],> 92 µM
same,Potency,[6],> 92 µM
same,outcome,[7],inactive
same,"activity change, negative = cytotoxicity",[8],-3.09% and 7.28%
same,outcome,[9],inactive
same,Potency,[10],inactive
same,Potency,[11],inactive
same,"viability change, negative = cytotoxic",[12],2.52% and 9.94%
same,outcome,[13],inactive
same,"activity change, negative = cytotoxicity",[14],-5.83% and 4.47%
